Measured values: the supplement of paper PMC6555819

The sequences below were run on LXRb:RXRa (NR concentration 270 nM, RXRa partner concentration 90 nM) (assay: PBM binding z-score (relative to random genomic background probes); higher = stronger binding; sequences stand for … in GC…GCGATTGACAGCGTAGAATGAAGG).
Summary of the method: (§1)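 Binding z-scores take random background probes as their reference. They come from custom Agilent 4×180K protein-binding microarrays incubated 1 h with ligand-free nuclear receptor dimers, with antibodies against each partner (one per run) detecting binding. Scanned fluorescence was regression-normalized.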
With ATCGAAAGGTCGAAGGTGAGTATACCCACCCGAA the PBM binding z-score was 2.86.
For TCTTGTAGATCAATAGAGGTTACGAAAGTGCGCT, the PBM binding z-score was 2.05.
TCTTGTTGATCAAGCAGGTTAAGAAAGCCTGAGT was tested, and the PBM binding z-score was 0.357.
CGTCCTAGGTCAAGGTCAGTGAAAGAGACTCGAA gave a PBM binding z-score of 3.5.
GGAACGAGTGCAAAGTTGATAGCATCTGTCGACG gave a PBM binding z-score of -0.315.
With TCTAGTTGGTCTCGGAGGTCACACACGACGGGTA the PBM binding z-score was 3.18.
For CTAACTAGGTCAGAACAGGACAGTGAAGGATGAT, the PBM binding z-score was 0.586.
Work on TCTTGTAGATCAACAGGAGTTTAAGAAAGATCGA yielded a PBM binding z-score of -0.131.
CGTCCACGGTCAATGCTAGGTCAGTGAAAGCATT showed a PBM binding z-score of 0.337.
With CCTTACGGGTCACTGACAGGTTAAAGCATTTGGA the PBM binding z-score was 3.69.
For CCTAGTTGGTCAGGAGGTAACACACCGGATATGA, the PBM binding z-score was 0.204.
ATAACGAGGGCAATGAGTTGATAGCACGGGTGGC was tested, and the PBM binding z-score was 0.00885.
In the case of GCGACTGGGGCATAGCAGGTTACCATAAGGTTGG, the PBM binding z-score is reported as 0.25.
TTACCAAGCTGAGCTGAGGTCGTTGATCCAACTC gave a PBM binding z-score of -0.148.
CGGCCAAGGTCAGAGAGGTCAGTGAATGCCGAGT gave a PBM binding z-score of 4.41.
In the case of GGGACTGGGGCAAAGCAGGTTACCATAAGGTTGG, the PBM binding z-score is reported as 1.24.
With TCAGACAAGTGAAGGTAACTCAGGTACGCAGTCG the PBM binding z-score was 0.561.
GCTTGTAGATCACGGTTAAGAAAGACTAAGCTAA gave a PBM binding z-score of -0.369.
In the case of GTTAGTTGGTCAGTAAAAGGTCACACACCGGTCG, the PBM binding z-score is reported as 3.94.
TCATATAGGTAAACAGGTGAAAGTTCGTAAGTTA was tested, and the PBM binding z-score was 1.4.
ACTAGTTGGTCAGGTGAGGTCACACACAATTCGG showed a PBM binding z-score of 3.35.
With ATCGAAAGGTCGAAGGTGAGAATACCCACCCGAA the PBM binding z-score was 2.94.
Work on TCTTCTAGATCAAAGGTTAAGAAAGCCGAAGCCT yielded a PBM binding z-score of 2.13.
For CCTTACGGGTCACGATGTTATAGCACGACGAGCG, the PBM binding z-score was 3.42.
GGAATGAGGGCAAAGTTGATAGCATCTGTCGACG was tested, and the PBM binding z-score was 1.11.
Work on TCATATAGGTAATACAGGTGACAGTCGGCATCTA yielded a PBM binding z-score of 0.966.
With CCTATTAGTTGACCATAAAGGCAACCGAAGCTCG the PBM binding z-score was 0.76.
ATCTCTAGGTAAAGTTCCGTGAAAGATCGATAGA gave a PBM binding z-score of 0.245.
In the case of CATCGGAGGACAACAGGAGGTCAGAGCTGCCAGA, the PBM binding z-score is reported as 1.91.
Work on CGTCAAAGTCCAACTAAGGTAACGTAAAGCACGC yielded a PBM binding z-score of -0.00355.
Sequence TTGCCTAGGTCATTCAGGGGCCAGTATAGAAAGC has a PBM binding z-score of 2.93.
Work on ATCTCTAGGTAAAGATAGTTCAGCGAATGCAAAT yielded a PBM binding z-score of 0.836.
ATCTCTAGGTAAGACTCAGTTCAGTGAAGAACGC showed a PBM binding z-score of 0.261.
AAACCAAGGTGATCGTGAGGTCGTTGATACTAAC showed a PBM binding z-score of 1.13.
With GTACCAAGGTGAATAGATCGTTGATGAGTAGGCG the PBM binding z-score was -0.113.
In the case of CCTCGGAGGACAACAGGAGCTCAGAGCTGCCAGA, the PBM binding z-score is reported as -0.921.
In the case of CAAGCTAGGTCACAGAGGTCAAAGTCCGTGCGTA, the PBM binding z-score is reported as 6.28.
For ACTTTTAGTTGACTTAGGGCAACCGATACGACGC, the PBM binding z-score was 0.578.
Work on TCTATTAGTTGAAGGGTAACCGACGAGTCCGTTT yielded a PBM binding z-score of 1.17.

The sequences below were run on LXRb homodimer (NR concentration 270 nM) in the same assay as above.
Summary of the method: as §1
In the case of ATCGAAAGGTCGAAGGTGAGTATACCCACCCGAA, the PBM binding z-score is reported as 0.5.
TCTTGTAGATCAATAGAGGTTACGAAAGTGCGCT showed a PBM binding z-score of 0.24.
Work on TCTTGTTGATCAAGCAGGTTAAGAAAGCCTGAGT yielded a PBM binding z-score of -0.269.
CGTCCTAGGTCAAGGTCAGTGAAAGAGACTCGAA was tested, and the PBM binding z-score was 0.178.
For GGAACGAGTGCAAAGTTGATAGCATCTGTCGACG, the PBM binding z-score was -0.482.
TCTAGTTGGTCTCGGAGGTCACACACGACGGGTA was tested, and the PBM binding z-score was 0.844.
CTAACTAGGTCAGAACAGGACAGTGAAGGATGAT showed a PBM binding z-score of -0.0139.
TCTTGTAGATCAACAGGAGTTTAAGAAAGATCGA showed a PBM binding z-score of -0.759.
CGTCCACGGTCAATGCTAGGTCAGTGAAAGCATT showed a PBM binding z-score of -0.956.
For CCTTACGGGTCACTGACAGGTTAAAGCATTTGGA, the PBM binding z-score was -0.38.
Work on CCTAGTTGGTCAGGAGGTAACACACCGGATATGA yielded a PBM binding z-score of -0.0466.
ATAACGAGGGCAATGAGTTGATAGCACGGGTGGC showed a PBM binding z-score of 0.11.
With GCGACTGGGGCATAGCAGGTTACCATAAGGTTGG the PBM binding z-score was -0.915.
Sequence TTACCAAGCTGAGCTGAGGTCGTTGATCCAACTC has a PBM binding z-score of -1.09.
CGGCCAAGGTCAGAGAGGTCAGTGAATGCCGAGT gave a PBM binding z-score of -0.527.
In the case of GGGACTGGGGCAAAGCAGGTTACCATAAGGTTGG, the PBM binding z-score is reported as 1.22.
With TCAGACAAGTGAAGGTAACTCAGGTACGCAGTCG the PBM binding z-score was -0.499.
For GCTTGTAGATCACGGTTAAGAAAGACTAAGCTAA, the PBM binding z-score was -0.584.
In the case of GTTAGTTGGTCAGTAAAAGGTCACACACCGGTCG, the PBM binding z-score is reported as 1.41.
With TCATATAGGTAAACAGGTGAAAGTTCGTAAGTTA the PBM binding z-score was -0.228.
ACTAGTTGGTCAGGTGAGGTCACACACAATTCGG showed a PBM binding z-score of 0.501.
ATCGAAAGGTCGAAGGTGAGAATACCCACCCGAA gave a PBM binding z-score of 0.451.
In the case of TCTTCTAGATCAAAGGTTAAGAAAGCCGAAGCCT, the PBM binding z-score is reported as 0.536.
CCTTACGGGTCACGATGTTATAGCACGACGAGCG gave a PBM binding z-score of -0.0634.
For GGAATGAGGGCAAAGTTGATAGCATCTGTCGACG, the PBM binding z-score was -0.0126.
In the case of TCATATAGGTAATACAGGTGACAGTCGGCATCTA, the PBM binding z-score is reported as 0.0585.
Work on CCTATTAGTTGACCATAAAGGCAACCGAAGCTCG yielded a PBM binding z-score of 0.816.
Sequence ATCTCTAGGTAAAGTTCCGTGAAAGATCGATAGA has a PBM binding z-score of 0.829.
Work on CATCGGAGGACAACAGGAGGTCAGAGCTGCCAGA yielded a PBM binding z-score of -0.192.
In the case of CGTCAAAGTCCAACTAAGGTAACGTAAAGCACGC, the PBM binding z-score is reported as 0.104.
TTGCCTAGGTCATTCAGGGGCCAGTATAGAAAGC showed a PBM binding z-score of 0.902.
In the case of ATCTCTAGGTAAAGATAGTTCAGCGAATGCAAAT, the PBM binding z-score is reported as 0.431.
Work on ATCTCTAGGTAAGACTCAGTTCAGTGAAGAACGC yielded a PBM binding z-score of 1.05.
AAACCAAGGTGATCGTGAGGTCGTTGATACTAAC gave a PBM binding z-score of -0.456.
GTACCAAGGTGAATAGATCGTTGATGAGTAGGCG showed a PBM binding z-score of -0.522.
CCTCGGAGGACAACAGGAGCTCAGAGCTGCCAGA gave a PBM binding z-score of -0.933.
CAAGCTAGGTCACAGAGGTCAAAGTCCGTGCGTA gave a PBM binding z-score of 1.9.
In the case of ACTTTTAGTTGACTTAGGGCAACCGATACGACGC, the PBM binding z-score is reported as 1.38.
With TCTATTAGTTGAAGGGTAACCGACGAGTCCGTTT the PBM binding z-score was 0.781.
